Data reported in PubChem BioAssay.
Results filed as inconclusive are left out. Active and inactive are the calls of the source.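 Rule for the calls, unless noted: active = viability increase at or above a cutoff of the median across tested compounds plus 3 SD (cut at about 8.5% in these data, passing the limit was not always enough); inconclusive = some gains above the cutoff, reason not given; inactive = the rest.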

Tests used:
[1] = reducers of endogenous Her2 protein level, primary screen, SKBR3 breast tumor cells, AlphaScreen, ATP viability (AID 461;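 active = Her2 level under about 52% in both replicate screens, with viability over 70% of control, limit read from the data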;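 for Her2 level: lower value means less Her2 protein in the cells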;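 for viability: percent of carrier control wells set as 100% viability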); conditions: 18-24 h, measured here: SKBR3 viability, ATP luminescence, at 10 µM
[2] = molecular target: Receptor tyrosine-protein kinase erbB-2 (Homo sapiens) (UniProt P04626); test: as above; conditions: 18-24 h, at 10 µM, stronger effect = lower value
[3] = SK-BR-3 cell growth inhibitors, pilot screen, 24 h, human (AID 572;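 active = viability at or below 10% of carrier control in both of two separate runs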;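 note: compound exposure lasted between 18 and 24 h rather than exactly 24 h; 100% = carrier-treated control wells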); conditions: SK-BR-3 viability, CellTiter-Glo luminescence, at 10 µM, stronger effect = lower value
[4] = HUVEC growth inhibition – cell-based, human, primary screen (AID 575;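 active = viability at or below 30% in both replicate assays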;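 note: 100% = median of untreated cell wells with 0.1% DMSO on each plate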); conditions: HUVEC proliferation, CellTiter-Glo luminescence, 72 h; at 10 µM; stronger effect = lower value
[5] = growth inhibitors of H69AR lung tumor, primary screen, human, duplicate replicates (AID 580;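 active = viability at or under a set limit in both replicates, limit being median viability minus 3 SD, cut at about 48% in these data, passing the limit was not always enough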;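 note: 100% = mean luminescence of untreated wells and 0% = no signal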); conditions: H69AR lung tumor cells viability, ATP luminescence, 72 h; at 10 µM; stronger effect = lower value
[6] = reversal of MRP1-mediated doxorubicin resistance, pilot screen, H69AR cells, doxorubicin co-treatment (AID 601;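 active = viability loss from added drug above about 55%, and viability with drug at most 40%, in both replicates, limit read from the data, passing the limit was not always enough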); conditions: CellTiter-Glo, 72 h, at 10 µM; for differential viability (reversal): stronger effect = higher value
[7] = 384-well plate pilot, post-Golgi transport modulator project, inhibition of yeast transport mutant growth (AID 636; in the data active = inhibition above about 31%); conditions: absorbance 615 nm, about 18 h, stronger effect = higher value
[8] = growth suppression of yeast trafficking mutant, preliminary HTS, modulators of trafficking downstream of Golgi apparatus project, 1536-format plate, OD 615 nm (AID 637; in the data active = inhibition above about 30%); conditions: yeast transport mutant growth, absorbance 615 nm, 18 h; stronger effect = higher value
[9] = OD615 S. cerevisiae growth inhibition, permissive medium, pilot counter-assay, permissive growth control for S. cerevisiae lifespan shortening project (AID 705;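 active = growth inhibition above 25% in both replicates, a cutoff set 3 SD above the mean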); conditions: OD615, 24 h, at 10 µM, stronger effect = higher value
[10] = Restrictive medium S. cerevisiae growth inhibition, OD615, pilot screen of yeast lifespan reduction project, restrictive growth control (AID 706;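 active = growth inhibition above a set limit, 3 SD over mean compound inhibition, in both replicates, cut at about 43% in these data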;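 note: modified DeaD lifespan yeast strain shifted to restrictive glucose medium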); conditions: OD615, 48 h, at 10 µM, stronger effect = higher value
[11] = viability gain of MRP-1-high H69AR cells under doxorubicin, pilot screen, MRP-1 activator project, CellTiter-Glo, duplicate (AID 807); conditions: H69AR viability with doxorubicin, CellTiter-Glo luminescence; at 10 µM; stronger effect = higher value;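 note: compound pretreatment 18-22 h then 72 h combined with doxorubicin; 0% = doxorubicin alone and 100% = vehicle without doxorubicin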
[12] = growth suppression of beta-catenin knockout HCT116, pilot screen, human colon tumor cells (AID 823;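 active = cell viability at or below a set limit in both duplicate runs, the limit being the all-compound median minus 4 SD, cut at about 23% in these data, passing the limit was not always enough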;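 note: 0% = wells killed by 20 µM Hyamine and 100% = untreated DMSO cell wells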); conditions: CellTiter-Glo, 60 h, at 10 µM, stronger effect = lower value
[13] = growth suppression of PTEN-deleted HCT116, pilot screen, cell-based, HCT116 clonal line, CellTiter-Glo (AID 824;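 active = viability at or below 27.92% in each of two runs, the all-compound median minus 4 SD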;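 note: 0% = 20 µM Hyamine control and 100% = vehicle cell control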); conditions: 60 h, at 10 µM, stronger effect = lower value
[14] = inhibitors of the yeast RAM network, pilot screen, dse1pr::URA3 reporter, 5-FOA selection (AID 869;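 active = inhibition over a set limit, the all-compound mean plus 3 SD, in both replicate runs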;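 note: 0% = DMSO wells with no growth and 100% = 10 µM 1-NA-PP1 with full growth; RAM network block rescues cells from 5-FOA so hits raise OD615 growth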); conditions: S. cerevisiae dse1pr::URA3 5-FOA growth, OD615, 2 d; at 10 µM; stronger effect = higher value; strain carries analog-sensitive mutant Cbk1 kinase
[15] = RAM signaling pathway blockade in yeast – S. cerevisiae, Pdr1DBD-CYC8 efflux-inhibited sensitized strain, primary screen (AID 1298;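 active = RAM network inhibition above 8.4% in each of two replicates, 3 SD over the compound average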;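 note: 0% = DMSO untreated cells without growth and 100% = 10 µM 1-NA-PP1 full growth; higher means more yeast growth rescued from 5-FOA killing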); conditions: S. cerevisiae cbk1-as DSE1-URA3 strain, 5-FOA growth OD615, 2 d; at 50 µM; stronger effect = higher value
[16] = H69AR cells + 2 uM doxorubicin, measured here: viability with 2 uM doxorubicin, stronger effect = lower value
[17] = H69AR cells, compound alone cytotoxicity

Receptor tyrosine-protein kinase erbB-2 (Homo sapiens), sequence (P04626 whole entry, looked up): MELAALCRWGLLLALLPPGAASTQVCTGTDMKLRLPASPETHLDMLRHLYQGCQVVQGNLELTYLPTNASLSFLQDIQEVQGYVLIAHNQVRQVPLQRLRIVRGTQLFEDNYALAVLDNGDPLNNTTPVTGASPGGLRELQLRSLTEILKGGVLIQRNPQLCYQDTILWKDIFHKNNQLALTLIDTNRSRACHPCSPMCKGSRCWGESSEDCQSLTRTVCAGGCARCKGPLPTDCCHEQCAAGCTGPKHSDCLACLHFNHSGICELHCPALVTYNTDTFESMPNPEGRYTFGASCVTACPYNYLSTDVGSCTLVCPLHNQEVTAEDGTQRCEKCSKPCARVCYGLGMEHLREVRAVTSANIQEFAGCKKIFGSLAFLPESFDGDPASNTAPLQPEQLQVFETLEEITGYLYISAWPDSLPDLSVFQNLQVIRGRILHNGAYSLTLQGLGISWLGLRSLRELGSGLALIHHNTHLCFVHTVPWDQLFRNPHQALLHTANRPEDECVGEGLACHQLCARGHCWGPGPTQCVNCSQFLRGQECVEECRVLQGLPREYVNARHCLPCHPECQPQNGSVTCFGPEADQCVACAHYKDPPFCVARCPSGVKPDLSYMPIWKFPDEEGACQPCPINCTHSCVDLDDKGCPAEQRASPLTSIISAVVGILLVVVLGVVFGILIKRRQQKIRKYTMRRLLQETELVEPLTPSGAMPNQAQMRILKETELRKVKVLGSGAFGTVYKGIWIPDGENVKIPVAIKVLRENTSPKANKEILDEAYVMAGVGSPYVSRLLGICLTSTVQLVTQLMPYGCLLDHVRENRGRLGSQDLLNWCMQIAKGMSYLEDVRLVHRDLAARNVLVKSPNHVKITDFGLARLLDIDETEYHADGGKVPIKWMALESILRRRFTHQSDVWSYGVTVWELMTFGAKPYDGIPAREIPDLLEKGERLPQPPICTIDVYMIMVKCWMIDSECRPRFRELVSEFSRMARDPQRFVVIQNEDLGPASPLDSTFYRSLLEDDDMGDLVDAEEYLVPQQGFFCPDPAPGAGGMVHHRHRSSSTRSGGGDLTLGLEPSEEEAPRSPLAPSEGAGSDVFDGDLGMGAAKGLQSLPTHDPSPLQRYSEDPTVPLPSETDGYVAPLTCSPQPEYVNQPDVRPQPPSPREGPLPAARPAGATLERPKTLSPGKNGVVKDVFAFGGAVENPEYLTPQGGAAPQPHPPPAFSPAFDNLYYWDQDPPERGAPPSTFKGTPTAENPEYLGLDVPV

| SMILES | viability [1] | Her2 level [2] | viability [3] | viability [4] | viability [5] | differential viability (reversal) ([6]; H69AR cells + 2 uM doxorubicin) | viability [6, 16] | viability [6, 17] | inhibition [7] | inhibition [8] | growth inhibition [9] | growth inhibition [10] | viability increase [11] | viability [12] | viability [13] | inhibition [14] | RAM network inhibition [15] |
| --- | --- | --- | --- | --- | --- | --- | --- | --- | --- | --- | --- | --- | --- | --- | --- | --- | --- |
| CCN(CC)CCNC(=O)c1ccc(CS(=O)(=O)c2ccc(Br)cc2)o1 | 92.5% | 110% (inactive) | 92.5% (inactive) | 100% (inactive) | 95.9% (inactive) | 5.79% (inactive) | 90.1% | 95.9% | -0.26% (inactive) | 0.17% (inactive) | -12.3% (inactive) | -17.7% (inactive) | -2.1% (inactive) | 97.1% (inactive) | 96.5% (inactive) | 0.92% (inactive) | 0.74% (inactive) |
| CC(C)c1ncc(C(O)c2cccc3ccccc23)n1C (stereo not drawn) | 97.5% | 129% (inactive) | 97.5% (inactive) | 113% (inactive) | 87.5% (inactive) | 4.07% (inactive) | 83.5% | 87.5% | -4.68% (inactive) | -5.5% (inactive) | -21.2% (inactive) | -7.64% (inactive) | -0.83% (inactive) | 81.6% (inactive) | 79.1% (inactive) | 1.15% (inactive) | 0.82% (inactive) |
| CC(=O)N1c2c(cc(Br)cc2S(=O)(=O)NCC2COc3ccccc3O2)CC1C (stereo not drawn) | 97.5% | 85% (inactive) | 97.5% (inactive) | 88.9% (inactive) | 81.7% (inactive) | -2.64% (inactive) | 84.3% | 81.7% | -5.34% (inactive) | -2.06% (inactive) | -0.935% (inactive) | 8.23% (inactive) | 0.21% (inactive) | 83.2% (inactive) | 81% (inactive) | 0.495% (inactive) | 0.61% (inactive) |
| CC1(C(=O)NC2CCCCC2)CCC(=O)N1Cc1cccs1 (stereo not drawn) | 83% | 114% (inactive) | 83% (inactive) | 102% (inactive) | 85.3% (inactive) | -5.18% (inactive) | 90.5% | 85.3% | 2.31% (inactive) | 8.83% (inactive) | -4.46% (inactive) | -15.9% (inactive) | -0.4% (inactive) | 102% (inactive) | 93.7% (inactive) | 3.65% (inactive) | 1.09% (inactive) |
| COc1cc(/C=N/n2cnnc2)ccc1OCC(=O)N1CCOCC1 | 84% | 93.5% (inactive) | 84% (inactive) | 99.5% (inactive) | 93% (inactive) | -6.64% (inactive) | 99.6% | 93% | -0.9% (inactive) | -1.17% (inactive) | -6.31% (inactive) | -6.25% (inactive) | -2.75% (inactive) | 104% (inactive) | 98.9% (inactive) | 2.55% (inactive) | 6.03% (inactive) |
| O=C1c2ccccc2S(=O)(=O)N1CC(O)Cn1c2ccccc2c2ccccc21 (stereo not drawn) | 90% | 96% (inactive) | 90% (inactive) | 73.2% (inactive) | 85% (inactive) | -2.51% (inactive) | 87.6% | 85% | 99.3% (active) | 94.7% (active) | -2.73% (inactive) | 9.13% (inactive) | -1.19% (inactive) | 89.7% (inactive) | 96.3% (inactive) | 2.46% (inactive) | 0.57% (inactive) |
| COc1ccccc1N(CC(=O)Nc1cccnc1)S(C)(=O)=O | 94.5% | 108% (inactive) | 94.5% (inactive) | 89.8% (inactive) | 89.3% (inactive) | 1.5% (inactive) | 87.8% | 89.3% | 0.81% (inactive) | -3.28% (inactive) | -5.2% (inactive) | 13.5% (inactive) | -1.31% (inactive) | 103% (inactive) | 97.2% (inactive) | 2.62% (inactive) | 3.47% (inactive) |
| CCOc1ccccc1N(CC(=O)N1CCCCCC1)S(C)(=O)=O | 99% | 97% (inactive) | 99% (inactive) | 97.5% (inactive) | 99.8% (inactive) | 10.3% (inactive) | 89.5% | 99.8% | -1.3% (inactive) | 1.15% (inactive) | -4.37% (inactive) | -10.9% (inactive) | -1.33% (inactive) | 91.1% (inactive) | 99.4% (inactive) | 0.65% (inactive) | 3.99% (inactive) |
| Cc1cccc(NC(=O)c2ccccc2O)c1C | 60% | 75.5% (inactive) | 60% (inactive) | 59.2% (inactive) | 93.3% (inactive) | 4.91% (inactive) | 88.4% | 93.3% | -5.95% (inactive) | -3.61% (inactive) | 2.66% (inactive) | 1.19% (inactive) | -1.89% (inactive) | 86.5% (inactive) | 86.3% (inactive) | 1.33% (inactive) | 2.03% (inactive) |
